In PubChem BioAssay (EPA / NIEHS):
Calls of active or inactive are those of the source. Rule for the calls: active = hit-call score of the fitted dose curve at least 0.9, where 1 is the maximum; inactive = score below 0.9.

Test: CEETOX_H295R_11DCORT: CeeTox H295R High-throughput Steroidogenesis Assay for 11-Deoxycortisol (11DCORT) (AID 2283432);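 for AC50: 11-deoxycortisol secreted into the medium measured by LC-MS/MS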
Settings: actives raise or lower the signal
Outline: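 Steroidogenesis in human H295R cells: 48 h chemical exposure after forskolin priming, 11-deoxycortisol measured by LC-MS/MS.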
With COP(=S)(OC)SCN1C(=O)c2ccccc2C1=O the outcome was “inactive”.
With CCC(C)c1ccc(O)cc1 (stereo not drawn) the outcome was “inactive”.
With Cc1cc(N=Nc2ccccc2C)ccc1N the outcome was “inactive”.
With O=P(OCCCl)(OCCCl)OCCCl the outcome was “inactive”.
In the case of CCOC(=O)[C@]1(c2ccccc2)Oc2ccccc2[C@@H]1N, the AC50 is reported as 2.19 µM (active).
In the case of Oc1ccc2ccc3cccc4ccc1c2c34, the AC50 is reported as 18.8 µM (active).
For Cc1cccc(N)c1N, the outcome was “inactive”.
In the case of c1ccc(NNc2ccccc2)cc1, the outcome is reported as “inactive”.

Test: CEETOX_H295R_OHPREG: CeeTox H295R High-throughput Steroidogenesis Assay for OH-Pregnenolone (OHPREG) (AID 2283434)
Settings: actives raise or lower the signal
Outline: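 Secreted 17alpha-hydroxypregnenolone measured by HPLC-MS/MS after liquid-liquid extraction. Human adrenal H295R cells received 48 h forskolin (10 uM) stimulation before 48 h chemical exposure at 0.1% final DMSO; MTT viability in same wells; bidirectional fit against DMSO.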
In the case of COP(=S)(OC)SCN1C(=O)c2ccccc2C1=O, the outcome is reported as “inactive”.
With c1ccc2c(c1)-c1cccc3cccc-2c13 the AC50 was 14 µM (active).
For CCC(C)c1ccc(O)cc1 (stereo not drawn), the outcome was “inactive”.
In the case of O=[N+]([O-])c1ccc(Oc2ccc(Cl)cc2Cl)cc1, the outcome is reported as “inactive”.
With Cc1cc(N=Nc2ccccc2C)ccc1N the outcome was “inactive”.
For O=P(OCCCl)(OCCCl)OCCCl, the outcome was “inactive”.
In the case of CCOC(=O)[C@]1(c2ccccc2)Oc2ccccc2[C@@H]1N, the AC50 is reported as 1.4 µM (active).
With Oc1ccc2ccc3cccc4ccc1c2c34 the AC50 was 25 µM (active).
With Cc1cccc(N)c1N the AC50 was 27 µM (active).
With c1ccc(NNc2ccccc2)cc1 the outcome was “inactive”.
